Here are results for 35 compounds from PubChem BioAssay (NCI).

SMILES strings stand for the structures. About 83,000 compounds went through this panel and 20% of them were active in at least one assay; those are over-represented in the sample as a whole.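 Testing used 96-well plates and a 48-hour single-concentration exposure. Example: -40 means 40% of the starting cells died.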 The source made the active and inactive calls. Rule for the calls: active = growth percent below 10; inactive = the rest.

The subject of the first assay is K-562 leukemia. Briefly: NCI-60 one-dose screen, 48 h (100 = growth as untreated, 0 = no growth, -100 = all killed). The following applies: 10 µM unless noted.
For the compound `FC(F)(F)c1cc(-c2nnc3n2N=C(Cl)CS3)cc(C(F)(F)F)c1`, the growth was 83.4% (inactive).
Take `NNc1ccc(S(N)(=O)=O)cc1`: the growth was 109% (inactive).
Regarding `COc1ccc(-n2nc(C(=O)Nc3ccc(F)cc3)nc2-c2cc(OC)c(OC)c(OC)c2)cc1`, the growth is 83.7% (inactive).
Turning to `CC(=O)C1CCC2C3CC(C)=C4CC(O)CCC4(C)C3CCC12C` (stereo unspecified), the growth is 86.1% (inactive).
In the case of `CCCCCCCCCCCCCC`, the growth was 113% (inactive).
Same read-out and setting: to `COc1cc(OC)c(C(=O)/C=C/c2cccc(OC(C)=O)c2)cc1CC=C(C)C` belongs 16.5% (inactive); to `COc1cc2ccc(C(C)=O)cc2cc1OC`, 118% (inactive).

The test system of the next assay is MALME-3M melanoma. Described as above. Conditions: 10 µM unless noted.
With `COc1cc(C2CC(=O)Nc3c2cnn3C)cc(OC)c1OC` (stereo unspecified), the growth is 97.7% (inactive).
`C=C(c1ccc(C(=O)NCCCn2ccnc2)cc1)c1cc2c(cc1C)C(C)(C)CCC2(C)C`: the growth is -1.54% (active).
As to `Nc1c(Br)cc2c(c1Br)Cc1cc(Cl)ccc1-2`, the growth is 109% (inactive).
Same read-out and setting: the value for `CCCCCCCCCCCCNC(=O)N[C@H](C(=O)N[C@H]1/C=C/CCNC(=O)/C=C/[C@H](C)NC1=O)C(C)C` was -1.82% (active); that for `C=C(C)[C@@H]1CC[C@]2(C(=O)NS(=O)(=O)c3ccccc3)CC[C@]3(C)[C@H](CC[C@@H]4[C@@]5(C)CC[C@H](OC(=O)NS(=O)(=O)c6ccccc6)C(C)(C)[C@@H]5CC[C@]43C)[C@@H]12` was 11.3% (inactive); that for `FC(F)(F)c1cc(-c2nnc3n2N=C(Cl)CS3)cc(C(F)(F)F)c1` was 99% (inactive).
Turning to `Cc1cc(-c2ccccc2)on1`, the growth is 102% (inactive).
The same measure, in the same setting: to `CNC(=O)c1c(NC(=O)c2cccc(C(F)(F)F)c2)sc2c1CCC(=O)C2` belongs -28.9% (active); to `COc1ccccc1/C=C/C(=O)CCC(=O)O`, 101% (inactive).
The same measure, in the same setting: to `NNc1ccc(S(N)(=O)=O)cc1` belongs 104% (inactive); to `CCc1c(C)c2ccc(O)c(-c3cc(-c4ccccc4)c(C#N)c(=O)[nH]3)c2oc1=O`, 107% (inactive); to `O=C1OCC2=C1C(c1ccccc1)c1cc3c(cc1N2CCO)OCO3` (stereo unspecified), 50% (inactive).
Regarding `CCCCCCCCCCCCNC(=O)N[C@H](C(=O)N[C@H]1/C=C/OCCNC(=O)/C=C/[C@H](C(C)C)NC1=O)C(C)C`, the growth was 71% (inactive).
On the same count and under the same terms, the value for `COc1ccc(-n2nc(C(=O)Nc3ccc(F)cc3)nc2-c2cc(OC)c(OC)c(OC)c2)cc1` was 96.2% (inactive); that for `COc1ccc2c(c1)OC1=C(C(=O)OC1)C2c1cc(OC)c2c(c1)OCCO2` (stereo unspecified) was 62.9% (inactive); that for `O=S1(=O)NCCN1CCNc1nccc(-c2c(-c3cccc(O)c3)nc3sccn23)n1` was 4.99% (active).
Consider `O=C(CC(=O)C(F)(F)C(F)(F)C(F)(F)F)c1cc2ccccc2o1`, for which the growth was 102% (inactive).
As to `Clc1cc2nc(-c3ccccc3)c(-c3ccccc3)nc2cc1Cl`, the growth is 85.8% (inactive).
Still for that read-out and setting: the value for `CC(C)(C)c1ccc(C(=O)Nc2sc3cc(O)ccc3c2C(N)=O)cc1` was 94% (inactive).
Turning to `CC1=CCC2C1CC=C(C)C(CC[C@H]1[C@@](C)(O)CCC3OC(C)(C)[C@H](OC(=O)c4ccccc4)CC[C@@]31C)C2(C)C` (stereo partly specified), the growth was 111% (inactive).
On the same count and under the same terms, the value for `CCCCCCCCCCCCCC` was 113% (inactive); that for `CCN(CCC#N)c1ccccc1` was 100% (inactive).
On the same count and under the same terms, the value for `O=S1(=O)NCCCN1CCNc1nccc(-c2c(-c3cccc(O)c3)nc3sccn23)n1` was 17.3% (inactive); that for `COc1ccc(-c2conc2-n2nc(-c3ccccc3)nc2-c2ccccc2)cc1` was 105% (inactive); that for `COc1ccccc1CNCCCN1C(=O)c2ccc3c4c(ccc(c24)C1=O)C(=O)N(CCCCNCCCN)C3=O` was -95.6% (active).
Same read-out and setting: to `Cc1ccc(C(=O)CC(=O)C(F)(F)C(F)(F)C(F)(F)F)s1` belongs 98.7% (inactive); to `O=C1CCCN1C(O)CCN(Cc1ccccc1)Cc1ccc(Cl)cc1` (stereo unspecified), 109% (inactive).
For `Nc1c(N)c2ccccc2c2ccccc12`, the growth is 110% (inactive).
Same read-out and setting: the value for `CCOC(=O)C1=C(C)NC(=S)NC1c1ccccc1` (stereo unspecified) was 101% (inactive); that for `CCOC(=O)C1=C(C(=O)OCC)N(c2cc(OC)c(OC)c(OC)c2)C(N)=C(C#N)C1c1cc(=O)[nH]c2ccccc12` (stereo unspecified) was 104% (inactive).
On to `CC(=O)Nc1ccc(/C=N/N2CCCCCC2)cc1`, for which the growth was 99.7% (inactive).
As to `CCOC(=O)c1cnc(SCC)nc1SC#N`, the growth is 97.7% (inactive).
Same read-out and setting: the value for `COc1cc(OC)c(C(=O)/C=C/c2cccc(OC(C)=O)c2)cc1CC=C(C)C` was 122% (inactive); that for `COc1cc2ccc(C(C)=O)cc2cc1OC` was 107% (inactive).
